These results are taken from PubChem BioAssay (Tox21).

Test [1] in a line: qHTS assay to identify small molecule agonists of the hypoxia (HIF-1) signaling pathway - cell viability counter screen (AID 1224844; calls by dose curve; also: nearly all actives have a fitted effect of over 50% in size; also: potency is read from the fitted curve at half-maximal effect). The gist of the method:
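ME-180 HRE-bla cells, 2,000/well, 0.5% dialyzed FBS; 5 hr settle, 17 hr compound at 37C/5% CO2; CCF4-AM reporter read first, then CellTiter-Glo luminescence after 30 min RT.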
On the technique in general: Quantitative high-throughput screening tests each substance at several concentrations.

Test [2] in a line: qHTS assay to identify small molecule agonists of H2AX - cell viability counter screen (AID 1224847; calls by dose curve; also: nearly all actives have a fitted effect of over 30% in size; also: potency is read from the fitted curve at half-maximal effect). The gist of the method: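 Read-out: CellTiter-Glo luminescence, 30 min RT. Cells: wild-type CHO-K1, 1000/well, 10% FBS, plated overnight at 37C. Treatment: 15 concentrations, 3 hr, 37C, 0.76% DMSO.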
The nature of test [3]: qHTS assay to identify small molecule antagonists of the estrogen related receptor (ERR) signaling pathway from Tox21 library (AID 1224848). Also: nearly all actives have a fitted effect of over 50% in size. Also: potency is read from the fitted curve at half-maximal effect. The gist of the method: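 Reading was by luminescence 30 min after ONE-Glo addition. Before that, ERR cells at 2,000 per well had rested 6 h at 37 C/5% CO2 and then received pin-tooled compounds in DMSO for 18 h at 37 C.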
A short description of test [4]: qHTS assay to identify small molecule agonists of the estrogen related receptor (ERR) signaling pathway from Tox21 library (AID 1224849; calls by dose curve; also: nearly all actives have a fitted effect of over 15% in size). To be noted: ERR reporter cell line, ONE-Glo luciferase, 18 h; at 92.4 µM (top of the series) unless noted. The gist of the method:
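ERR cells, 6 h pre-incubation 37 C/5% CO2; cpd in DMSO pinned; 18 h 37 C; ONE-Glo added, 30 min RT; luminescence read. Agonist mode, qHTS.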

The nature of test [5]: qHTS RealTime-Glo MT Cell Viability Assay in HepG2 cells - 24 hour (AID 1224867). Also: nearly all actives have a fitted effect of over 50% in size. Also: potency is read from the fitted curve at half-maximal effect. The gist of the method: (§1)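 Compound treatment began 5 h after plating HepG2 cells (600/well) with NanoLuc luciferase and prosubstrate. Plates stayed at 37 C for 40 h; luminescence was captured at six time points, 0 h through 40 h.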
Test [6] in a line: qHTS RealTime-Glo MT Cell Viability Assay in HEK293 cells - 32 hour (AID 1224868). Also: nearly all actives have a fitted effect of over 50% in size. Also: potency is read from the fitted curve at half-maximal effect. The gist of the method:
(§2)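 Quantitative high-throughput screen of the Tox21 10K library in HEK293: cells and RealTime-Glo reagents plated together, compound added at 5 h, luminescence monitored through 40 h at 37 C.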

A short description of test [7]: A CellTox Green Cytotoxicity Assay to monitor cytotoxicity in HEK293 cells - 0 hour (AID 1224869). Also: nearly all actives have a fitted effect of over 50% in size. The gist of the method:
(§3)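 Nonlytic real-time cytotoxicity: HEK293 + CellTox Green reagent plated, 5 h preincubation, pintool compound addition (23 nL in DMSO), 37 C for 40 h, fluorescence measured at successive time points.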

Test [8] can be described thus: A CellTox Green Cytotoxicity Assay to monitor cytotoxicity in HEK293 cells - 40 hour (AID 1224871). Also: nearly all actives have a fitted effect of over 45% in size. Also: potency is read from the fitted curve at half-maximal effect. The gist of the method:
as §3

Test [9] can be described thus: qHTS RealTime-Glo MT Cell Viability Assay in HepG2 cells - 8 hour (AID 1224873). Also: nearly all actives have a fitted effect of over 55% in size. Also: potency is read from the fitted curve at half-maximal effect. The gist of the method: (§4)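 Real-time viability: cells seeded at 600 per well together with NanoLuc and cell-permeant prosubstrate, compounds added after 5 h incubation. Luminescence tracked at 0, 8, 16, 24, 32 and 40 h of exposure.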
Test [10] is described as follows: qHTS RealTime-Glo MT Cell Viability Assay in HEK293 cells - 40 hour (AID 1224874). Also: nearly all actives have a fitted effect of over 50% in size. Also: potency is read from the fitted curve at half-maximal effect. To be noted: RealTime-Glo luminescence; max response: hits give low values. The gist of the method:
(§5)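 Cells were seeded together with NanoLuc luciferase and a prosubstrate that viable cells reduce to a luciferase substrate. After a 5 h incubation at 37 C/5% CO2, compounds were added and luminescence was measured repeatedly during 40 h of treatment.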

Test [11] in a line: A CellTox Green Cytotoxicity Assay to monitor cytotoxicity in HEK293 cells - 24 hour (AID 1224875). Also: nearly all actives have a fitted effect of over 45% in size. Also: potency is read from the fitted curve at half-maximal effect. The gist of the method:
as §3

The nature of test [12]: A CellTox Green Cytotoxicity Assay to monitor cytotoxicity in HepG2 cells - 16 hour (AID 1224876). Also: nearly all actives have a fitted effect of over 45% in size. Also: potency is read from the fitted curve at half-maximal effect. The gist of the method:
(§6)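 Read-out is fluorescence of a cyanine dye excluded from live cells that stains DNA of dead HepG2 cells, with signal proportional to cytotoxicity. Plates were read at 0, 8, 16, 24, 32 and 40 h after compound addition.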

Test [13] can be described thus: qHTS RealTime-Glo MT Cell Viability Assay in HepG2 cells - 32 hour (AID 1224877). Also: nearly all actives have a fitted effect of over 55% in size. Also: potency is read from the fitted curve at half-maximal effect. The gist of the method:
as §1

The nature of test [14]: A CellTox Green Cytotoxicity Assay to monitor cytotoxicity in HepG2 cells - 24 hour (AID 1224878). Also: nearly all actives have a fitted effect of over 45% in size. Also: potency is read from the fitted curve at half-maximal effect. The gist of the method: as §6
The nature of test [15]: A CellTox Green Cytotoxicity Assay to monitor cytotoxicity in HepG2 cells - 40 hour (AID 1224879). Also: nearly all actives have a fitted effect of over 40% in size. Also: potency is read from the fitted curve at half-maximal effect. The gist of the method: as §6
The nature of test [16]: qHTS RealTime-Glo MT Cell Viability Assay in HEK293 cells - 0 hour (AID 1224880). The gist of the method: as §5
The nature of test [17]: qHTS RealTime-Glo MT Cell Viability Assay in HEK293 cells - 16 hour (AID 1224872). Also: nearly all actives have a fitted effect of over 50% in size. Also: potency is read from the fitted curve at half-maximal effect. The gist of the method:
as §2

A short description of test [18]: qHTS assay to identify small molecule agonists of the hypoxia (HIF-1) signaling pathway (AID 1224846; active = well fitted activation curve with a large enough effect in the signal ratio in the repeat runs, not every such curve was filed as active; the % refers to the signal ratio). The gist of the method: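 Cell line: CellSensor HRE-bla ME-180; 2,000 cells/well; 0.5% dialyzed FBS; 5 h preincubation; DMSO compound pin transfer; 17 h, 37C, 5% CO2; CCF4-AM added; bla FRET signal scored for activation.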
Test [19] in a line: qHTS RealTime-Glo MT Cell Viability Assay in HepG2 cells - 40 hour (AID 1224870). Also: nearly all actives have a fitted effect of over 50% in size. The gist of the method: as §4

Unmarked numbers belong to inactive results. Results filed as inconclusive are left out. The source made the active and inactive calls. Unless noted, calls follow the shape of the dose curve; as a rule, active = well fitted curve in the direction sought with a large enough effect in the repeat runs; inconclusive = weak or mixed curves; inactive = no such curve, though single readings can be large; an effect the other way counts as inactive or inconclusive.
% is scaled to controls: 0 for no effect and ±100 for the full control effect.

Consider `CC(O)C(=O)[O][Hg][c]1ccccc1` (stereo not given), for which the Potency is 1.38 µM (active) in [1]; 6.35 µM (active) in [2]; 3.86 µM (active) in test [3]; 2.45 µM (active) in test [5]; 0.977 µM (active) in test [6]; 0.977 µM (active) in test [8]. Besides, the Potency was 2.19 µM (active) in test [9]; 0.977 µM (active) in [10]; 21.9 µM (active) in test [11]; 2.75 µM (active) in test [12]; 2.75 µM (active) in test [13]; 2.45 µM (active) in [14]. The Potency in test [15] is 1.95 µM (active). Also, the activity change, positive = activation in test [4] is -80.9%. Further, the Potency result in test [7] and in test [16] was “inactive” in each case.
With `C=CC(=O)[O][Sn]([CH2]CCC)([CH2]CCC)[CH2]CCC`, the Potency in [1] was 0.977 µM (active); in test [2], 1.42 µM (active); in test [3], 1.37 µM (active); in test [5] it was 0.436 µM (active); in test [6], 0.389 µM (active); in test [8], 0.871 µM (active). Besides, the Potency in test [17] was 0.549 µM (active); in test [9] it was 0.977 µM (active); in [10], 0.389 µM (active); in test [11], 7.76 µM (active); in [12] it was 0.616 µM (active); in test [13], 0.389 µM (active). Moreover, the Potency in test [14] was 0.692 µM (active); in test [15], 0.549 µM (active). Further, the activity change, positive = activation in test [4] was -66.8%. Besides, the Potency entry in test [7] is “inactive”.
Regarding `Cc1cc(C2CC2)nc(Nc2ccccc2)n1`, the Potency entry in [1], in test [18], in test [3], in [7], in [19] and in test [11] was “inactive” each time. In test [16], the Potency result is “inactive”. In test [4], the activity change, positive = activation was 13.7% (active). For the same molecule, the Potency is 24.5 µM (active) in [6], 21.9 µM (active) in test [17] and 21.9 µM (active) in test [10].
With `O=S(=O)(O)F`, the Potency result in test [1], in test [18], in test [2], in [5], in test [6] and in test [7] was “inactive” throughout. For the same molecule, the Potency result in test [19], in test [8], in test [17], in test [9], in test [11] and in test [12] was “inactive” throughout. Besides, the Potency entry in [13], in test [14], in test [15] and in [16] was “inactive” in each case. In addition, the max response in test [10] is 6.96%.
On to `O=c1c2ccccc2c(=O)c2c1cc(Cl)c1[nH]c3c([nH]c12)c(Cl)cc1c(=O)c2ccccc2c(=O)c13`, for which the Potency entry in [1], in test [18], in [2], in test [5], in test [6] and in test [7] was “inactive” in each case. The Potency result in test [19], in [8], in test [17], in [9], in test [11] and in test [12] was “inactive” in each case. Also, the Potency entry in test [13], in [14], in test [15] and in test [16] was “inactive” in each case. Moreover, the activity change, positive = activation in test [4] was -7.42%. For the same molecule, the max response in test [10] was 12.8%.
Consider `CC(C)Br`, for which the Potency entry in [1], in [18], in test [2], in test [5], in test [6] and in test [7] was “inactive” in each case. In addition, the Potency result in [8], in test [9], in test [11], in [12], in test [13] and in test [14] was “inactive” each time. Further, the Potency result in [15] and in test [16] was “inactive” throughout. Besides, the max response in [10] is -13.8%.
`CC1CCCC1`: the Potency result in test [1], in test [18], in test [2], in test [5], in test [6] and in [7] was “inactive” in each case. The Potency result in test [8], in test [17], in test [9], in test [11], in test [12] and in [13] was “inactive” in each case. Moreover, the Potency entry in [14], in test [15] and in test [16] was “inactive” each time. Besides, the max response in test [10] is -28.5%.
`CSC1=N[C@@](C)(c2ccccc2)C(=O)N1Nc1ccccc1`: the Potency result in test [1], in [18], in test [5], in [6], in test [7] and in test [19] was “inactive” each time. Also, the Potency result in test [8], in test [17], in test [9], in test [11], in test [12] and in test [13] was “inactive” in each case. The Potency entry in test [14] and in test [15] was “inactive” in each case.
`COC(=O)C(C)N(C(=O)c1ccco1)c1c(C)cccc1C` (stereo not given): the Potency entry in test [1], in test [18], in [2], in [3], in [5] and in test [6] was “inactive” in each case. The Potency result in test [7], in test [19], in test [8], in [17], in [9] and in [11] was “inactive” each time. Moreover, the Potency entry in test [12], in [13] and in [16] was “inactive” in each case. In test [4], the activity change, positive = activation is -15.8%.
With `O=c1[nH]c(Cl)c(Cl)cc1Cl`, the Potency entry in test [1], in test [18], in test [2], in test [5], in test [6] and in test [7] was “inactive” in each case. For the same molecule, the Potency entry in test [19], in test [8], in test [17], in [9], in test [11] and in test [12] was “inactive” throughout. For the same molecule, the Potency entry in test [13], in test [14], in test [15] and in [16] was “inactive” each time. Moreover, the activity change, positive = activation in [4] is -28.7%.
As to `CCCCn1cc[n+](C)c1.[Cl][Fe-]([Cl])([Cl])[Cl]`, the Potency result in [1], in test [18], in test [2], in [5], in test [6] and in test [7] was “inactive” in each case. Moreover, the Potency entry in [19], in [8], in test [9], in [11], in test [12] and in test [13] was “inactive” in each case. For the same molecule, the Potency result in test [14], in test [15] and in test [16] was “inactive” each time.
`FC(F)C(F)(F)OCC(Cn1cncn1)c1ccc(Cl)cc1Cl` (stereo not given): the Potency result in test [1], in [18], in test [7], in test [11] and in test [16] was “inactive” in each case. Further, the Potency in [2] is 112 µM (active); in test [6], 21.7 µM (active); in test [17] it was 24.4 µM (active); in [9], 54.6 µM (active); in test [10], 21.7 µM (active); in [15], 48.7 µM (active).
Take `COc1c2c(cc3c1OCO3)CCN(C)C2`: the Potency entry in [1], in [18], in test [2], in test [5], in test [6] and in test [7] was “inactive” throughout. In addition, the Potency entry in test [19], in test [8], in test [17], in [9], in test [11] and in test [12] was “inactive” throughout. The Potency result in test [13], in [15] and in test [16] was “inactive” each time. The max response in [10] was -9.04%.
As to `O=C(Nc1ccc(F)cc1F)c1cccnc1Oc1cccc(C(F)(F)F)c1`, the Potency entry in test [1], in [18], in [5], in test [6], in test [7] and in [19] was “inactive” each time. In addition, the Potency result in test [17], in [9], in [11], in test [12], in test [13] and in [14] was “inactive” in each case. Also, the Potency result in [15] and in test [16] was “inactive” throughout. For the same molecule, in test [4], the activity change, positive = activation is 5%. For the same molecule, the Potency in test [8] was 53.8 µM (active). The max response in [10] was 0.876%.
